Most compounds without a hit are left out; they make up all but 2.8% or so of the library.
Pol iota inh: DNA polymerase iota (human) inhibition; actives 1% (n = 390,000); Q9UNA4; Potency, µM (top dose mostly 115 µM), actives largely listed as inhibitors; Pol iota fluorescent replication assay, 10 min
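Fluorescent replication assay read twice, at 0 min and 10 min after adding 50 nM (final) substrate. Enzyme (10 nM) and compounds were first incubated 15 min at room temperature; enzyme-free buffer wells were negative controls.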
POLB inh: DNA polymerase beta (human) inhibition; P06746; Pol beta primer extension/strand displacement, fluorescence kinetic; Potency, µM (series often up to 114 µM), actives largely listed as inhibitors; actives 1.3% (n = 340,000)
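Pol beta (10 nM) and compounds were preincubated 15 min at room temperature, then 50 nM substrate (final) started primer extension/strand displacement. Reads were taken at 0 and 10 min; concentration-response data were fitted to a four-parameter Hill equation.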
PI5P4K alpha inh: PI5P4K alpha (human) kinase inhibition. max response, %. AID 652105. PI5P4Kalpha enzyme, ADP-Glo luminescence, 60 min; hits give low values. actives 1.2% (n = 330,000); active means max response of -50% or lower; inconclusive means between -30% and -50%; inactive means -30% or higher; further: value at the top dose of about 77 µM
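Human PI5P4Kalpha with substrate in 0.038 M HEPES pH 7.4, 0.28 mM EGTA, 0.1% CHAPS, 5% DMSO; reaction started with 5 microM ATP (final), 60 min at room temperature. ADP formed read by ADP-Glo luminescence.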
WRN inhibitor: blocks human WRN helicase | Q14191 | WRN helicase unwinding, fluorescent forked duplex, kinetic | Potency, µM (top dose mostly 114 µM), most hits filed as inhibitors | actives 0.46% (n = 360,000) | AID 651768; further: nearly all actives have a fitted effect of over 55% in size
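Primary qHTS, 1536-well format. 20 nM WRN + compound, 15 min RT; start with 100 nM forked fluorophore/quencher duplex, 2 mM ATP (final); kinetic read ex 525/em 598 nm.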
Pol kappa inh: inhibitors of human DNA polymerase kappa | Q9UBT6 | purified Pol kappa, fluorescent DNA synthesis assay, 10 min | Potency, µM (series often up to 107 µM), actives largely listed as inhibitors | actives 0.53% (n = 400,000) | AID 588579
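Activity was followed as the change in fluorescence between reads at 0 and 10 min after starting the reaction with 50 nM substrate. Beforehand, 10 nM polymerase had been preincubated with compound for 15 min at room temperature.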
POLH inh: inhibitors of human DNA polymerase eta; actives 1.2% (n = 390,000); Potency, µM (doses to about 114 µM), usual class: inhibitors; Q9Y253; recombinant Pol eta, fluorescent DNA replication assay
Target sequence (Q9Y253 whole entry, looked up): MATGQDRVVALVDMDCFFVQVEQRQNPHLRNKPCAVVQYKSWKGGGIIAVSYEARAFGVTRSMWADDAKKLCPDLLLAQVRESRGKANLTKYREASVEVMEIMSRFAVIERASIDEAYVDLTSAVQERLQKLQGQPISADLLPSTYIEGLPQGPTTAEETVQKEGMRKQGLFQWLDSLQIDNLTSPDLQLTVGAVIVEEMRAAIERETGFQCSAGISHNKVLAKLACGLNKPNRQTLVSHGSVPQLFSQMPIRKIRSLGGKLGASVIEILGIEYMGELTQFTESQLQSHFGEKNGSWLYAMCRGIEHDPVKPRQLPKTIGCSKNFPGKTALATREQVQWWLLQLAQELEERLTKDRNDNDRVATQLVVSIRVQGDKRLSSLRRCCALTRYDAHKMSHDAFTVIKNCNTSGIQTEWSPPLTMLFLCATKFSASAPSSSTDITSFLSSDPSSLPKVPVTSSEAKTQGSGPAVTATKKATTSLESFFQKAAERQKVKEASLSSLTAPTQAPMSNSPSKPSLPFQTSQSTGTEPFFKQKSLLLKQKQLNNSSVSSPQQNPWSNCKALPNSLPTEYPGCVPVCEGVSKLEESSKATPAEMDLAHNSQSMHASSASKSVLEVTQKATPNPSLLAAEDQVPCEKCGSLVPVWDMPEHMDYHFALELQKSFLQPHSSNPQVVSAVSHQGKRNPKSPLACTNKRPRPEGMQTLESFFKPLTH
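Pol eta at 10 nM preincubated with compounds 15 min at room temperature; reaction started with fluorescent substrate (50 nM final) and read kinetically at 0 and 10 min.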
Hits are given with their value; . = inactive; ? = inconclusive; / = no result shown; [ ] = dose if it differs, or a comment. Unless noted, the call rests on the fitted dose curve; in most records, active means well fitted curve in the direction sought with a large enough effect; inconclusive means small, poorly fitted or top-dose-only effect, or another doubt; inactive means no such curve, though single readings can be large; an effect the other way counts as inactive or inconclusive.

SMILES | Pol iota inh | POLB inh | PI5P4K alpha inh | WRN inhibitor | Pol kappa inh | POLH inh
CCN1C(=O)/C(=C/C=C2\N(CC)c3cc(S(=O)(=O)N(C)C)ccc3N2c2ccccc2)SC1=S | ? | 3.55µM | . | ? | ? | .
Cc1cccc(NC(=O)COc2ccccc2C(=O)NC(C)c2ccccc2)c1 (stereo unspecified) | . | . | . | . | . | .
CCOc1ccc2nc(SCC(=O)c3ccc(O)cc3O)sc2c1 | ? | 35µM | . | . | ? | ?
CC(C)(C)c1ccc(NC(=O)COC(=O)c2ccccc2OCC(=O)Nc2ccc(Br)cc2)cc1 | . | / | / | / | . | /
Cc1ccc2nc(N3C(=O)C(O)=C(C(=O)c4ccco4)C3c3ccc(O)cc3)sc2c1 (stereo unspecified) | / | . | / | / | / | /
C/C(=N\Nc1cc(C(F)(F)F)ccc1Cl)c1ccncc1 | . | . | . | . | . | .
CCC1Oc2ccc(C)cc2N(CC(=O)NCc2ccc(OC)cc2)C1=O (stereo unspecified) | ? | . | / | / | . | .
O=C(O)COc1cccc(/C=C2/SC(=S)N(Cc3ccccc3)C2=O)c1 | ? | ? | . | ? | . | 79µM
CC(C)CNC(=O)c1cccc(NC(=O)c2ccc(NC(=O)c3ccco3)cc2)c1 | ? | 25µM | / | . | . | .
O=C(/C=C/c1ccco1)NCC(=O)N/N=C/c1ccc([N+](=O)[O-])cc1 | 39.8µM | ? | -60.5 | .[11.6 µM] | ? | 44.7µM
O=C(Cc1ccc(OCCCc2ccccc2)cc1)NO | . | / | / | / | . | /
Cc1cccc2c1-c1sc(C(=O)Nc3ccccc3C(N)=O)cc1CO2 | 79.4µM | . | / | / | . | .
COc1cc2ncnc(NCc3ccc(C)o3)c2cc1OC | . | . | . | . | . | .
O=C1CCCC2=C1Sc1ccc(Cl)cc1N2 | . | . | . | . | . | .
Clc1ccccc1Nc1nc(-c2ccncc2)nc2ccccc12 | 50µM | . | . | .[11.6 µM] | . | .
CCOc1ccc(NC(=O)CSc2nc(NS(=O)(=O)c3ccc(C)cc3)cc(=O)[nH]2)cc1 | 22µM | . | . | .[11.6 µM] | 40µM | .
COc1cccc(/C=C2/SC(=S)N(CCCC(=O)Nc3ccc(O)cc3)C2=O)c1 | . | . | . | . | . | .
Cc1ccc(NC(=O)NNC(=O)c2cc3ccccc3cc2O)cc1 | . | ? | . | . | . | .
O=C(O)c1cccc(N2C(=O)c3ccc(C(=O)c4cccc([N+](=O)[O-])c4)cc3C2=O)c1 | . | . | . | . | . | 56.2µM
Cc1c(/C=C2\SC(=Nc3cccc(C(=O)O)c3)NC2=O)c2ccccc2n1C | ? | ? | -79 | .[11.6 µM] | . | 79µM
O=P(O)(O)CP(=O)(O)O | / | . | / | / | .[19.4 µM] | /
O=C(CSc1nnnn1-c1ccccc1)Nc1ccc(N2CCOCC2)cc1 | . | . | . | . | . | .
CC(=O)OCC1=C(C(=O)O)N2C(=O)C(NC(=O)CCn3nc(C(F)(F)F)c(Br)c3C3CC3)C2SC1 (stereo unspecified) | . | . | . | . | . | .
Cc1ccccc1NC(=O)c1cc2c(-c3ccccc3)nn(-c3ccccc3)c2s1 | . | . | / | / | . | .
CCOC(=O)c1c(SCC(=O)Nc2cc(Cl)cc(Cl)c2)nc(=O)[nH]c1C | . | . | / | / | . | .
SMILES | Pol iota inh | POLB inh | PI5P4K alpha inh | WRN inhibitor | Pol kappa inh | POLH inh
C/C(=N/NC(=O)c1cc2ccccc2cc1O)c1ccco1 | 45µM | 63µM | -65 | .[11.6 µM] | ? | .
CC(/C=N/NC(=O)c1cccc(F)c1)=C\c1ccccc1 | . | 18µM | . | . | . | .
C/C(=N\NC(=O)c1c[nH]c2ccccc12)c1ccccn1 | . | . | . | . | . | .
Cc1ccc(NC(=O)CS(=O)CC(=O)NC(C)CCc2ccco2)cc1Cl (stereo unspecified) | . | 32µM | . | . | . | ?
COc1ccc(-n2c(CCc3ccccc3)nnc2SCC(=O)c2ccc(Cl)cc2)cc1 | . | . | . | . | . | ?
CCCC[C@]12Cc3cc(C#N)ccc3C(O1)c1c(c3cc(F)ccc3oc1=O)O2 | / | .[22.9 µM] | / | / | / | /
COc1cc(-c2noc(-c3ccc(NCc4cccnc4)c([N+](=O)[O-])c3)n2)cc(OC)c1OC | . | 45µM | / | / | . | .
O=C(CSc1c2c(nc3ccc(Cl)cc13)CCCC2)N1CCN(c2ccc(Cl)cc2)CC1 | . | . | / | / | . | .
CC1CCCC(NC(=O)COC(=O)c2ccc([N+](=O)[O-])s2)C1C (stereo unspecified) | 89µM | / | . | . | . | ?
COc1ccc(N=c2ssnc2Cl)cc1 | ? | . | -82.8 | ? | . | .
CC(C)c1ccc(/C=C2\C(=N)N3N=C(CC(=O)N4CCCCC4)SC3=NC2=O)cc1 | 20µM | . | . | .[11.6 µM] | ? | .
Cc1cccc(CCNC(=O)CCc2c(C)nc3c4c(C)cc(C)nc4nn3c2C)c1 | . | . | / | / | . | /
CCC(=O)Nc1ccc(C(=O)CSc2nnc(-c3ccccc3F)n2C2CC2)cc1 | ? | 28µM | -51 | . | . | ?
Cc1ccc2c(c1)Oc1ccc([N+](=O)[O-])cc1C(=O)N2 | . | . | . | . | . | .
COC(=O)c1ccc(CN2C(=O)c3ccccc3C2=O)cc1 | . | . | . | . | . | .
CCCCCCCCCC[N+](C)(C)CC/C=C1/c2ccccc2Sc2ccc(Cl)cc21 | . | 40µM | . | . | . | .
O=C(/C=C/c1ccc(Br)cc1)NC(=O)c1ccccc1O | . | 32µM | . | . | . | .
CCCCOC(=O)/C(C#N)=C/c1ccc(-c2ccc(Br)cc2)o1 | . | . | / | / | . | .
CC(C)NC(=O)C1CCN(c2nc3ccccc3nc2C(F)(F)F)CC1 | . | . | / | / | . | .
Cc1cc2c(c(=O)o1)C(c1ccc([N+](=O)[O-])o1)C(C#N)=C(N)O2 (stereo unspecified) | 20µM | ? | . | ? | 79.4µM | .
COc1ccccc1Oc1ccc(S(=O)(=O)N2CCCCC2)cc1NC(=O)CCNC(C)=O | . | . | . | . | . | .
Cc1cc2oc(C(=O)Nc3ccc(S(=O)(=O)Nc4onc(C)c4C)cc3)cc(=O)c2cc1C | ? | . | / | / | . | 79µM
Cc1cc(C)cc(C(=O)NCC(=O)OCC(=O)N2c3ccccc3NC(=O)C2(C)C)c1 | . | 14.1µM | . | . | . | .
COc1ccc(Br)cc1C1CC(=O)N2CN(Cc3ccccc3)CSC2=C1C#N (stereo unspecified) | . | . | ? | . | . | .
CC1(C)Cc2[nH]c(=S)c(C#N)cc2CO1 | ? | ? | -88 | . | . | .
NC(=O)c1nsc(C(=O)N(CC(=O)NC2CCCCC2)Cc2ccc3c(c2)OCO3)c1N | . | / | / | / | . | /
